This is a sample that favours compounds with a hit; in the whole collection about 2.9% have one here.
GALC G270D up: galactocerebrosidase G270D activity enhancement, cell-based. P54803. 145M-Twi-hGALC-G270D cells (Twitcher mouse brain line with human GALC G270D), HMU-beta-Gal fluorescence, 48 h. Potency, µM (highest dose often 57.5 µM), usual class: activators. actives 0.1% (n = 45,000). AID 1159614; also: nearly all actives have a fitted effect of over 65% in size
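Fluorescence readout: HMU-β-gal cleavage by mutant GALC (0.1 mM final, citrate/phosphate pH 5.2 with 1 mg/mL taurocholate), stopped with carbonate/bicarbonate plus Triton X-100. Cells: murine Twitcher 145M-Twi expressing human G270D GALC; qHTS for activators.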
PTAP-TSG101 blk: TSG101-PTAP interaction inhibition, HIV-1 budding; Q99816; Fluorescence polarization, FITC-PTAP peptide/Tsg101, 20 min; Potency, µM (titrated, usually from 115 µM), usual class: inhibitors; 44,000 tested, under 10 active
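Fluorescence polarization: Tsg101 binding domain (10 uM final) in 10 mM HEPES pH 7.5, 0.15 M NaCl, 0.01% Tween 20, 3 mM EDTA, 0.1 mM TCEP; compounds pinned; FITC-PTAP peptide 50 nM final; 20 min, r.t.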
B2AR arrestin ag: ADRB2 beta-arrestin recruitment; HTLA Tango cells, beta-arrestin recruitment, luciferase luminescence, 18 h; Potency, µM (series often up to 46.1 µM), usual class: activators; 44,000 tested, under 10 active; AID 1347077
Target sequence (P07550 whole entry, looked up): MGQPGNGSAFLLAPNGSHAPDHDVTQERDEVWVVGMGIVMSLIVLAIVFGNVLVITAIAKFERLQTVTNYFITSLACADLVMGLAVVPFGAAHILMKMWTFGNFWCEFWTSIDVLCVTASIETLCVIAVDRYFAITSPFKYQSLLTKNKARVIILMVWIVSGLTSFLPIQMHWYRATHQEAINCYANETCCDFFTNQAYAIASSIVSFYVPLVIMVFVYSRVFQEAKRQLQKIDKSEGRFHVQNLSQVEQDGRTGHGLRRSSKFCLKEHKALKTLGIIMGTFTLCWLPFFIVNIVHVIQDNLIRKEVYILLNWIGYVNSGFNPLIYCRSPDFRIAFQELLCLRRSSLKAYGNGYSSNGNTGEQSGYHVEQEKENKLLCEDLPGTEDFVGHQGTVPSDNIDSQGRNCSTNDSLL
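Ligand-induced beta-arrestin recruitment to recombinant beta2-AR is measured via a tTA-driven luciferase reporter in Tango cells after 18 hr compound exposure at 37 degrees C. Concentrations span up to 46 microM.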
GPR32 ag: agonists of human resolvin D1 receptor DRV1 (GPR32) | CHO-K1 GPR32 beta-arrestin PathHunter luminescence, 90 min; zero percent set by DMSO-only wells | AID 1346428 | actives 2.5% (n = 48,000) | activation, % at 76.9 µM;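 active = activation of at least 60% and not above a set upper limit, about 1 call in 100 departs from these limits; inconclusive = activation of 40% to 60%, or above that upper limit; inactive = activation under 40%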
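Luminescent readout of beta-Gal complementation quantifies ligand-induced beta-arrestin association with GPR32 in CHO-K1 cells; 90 min compound incubation at 37 °C, detection 1 h at room temperature.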
Hits are given with their value; 0 = inactive; ? = inconclusive; - = no result shown; ! = not active in a repeat; [ ] = dose if it differs, or a comment. Unless noted, calls follow the shape of the dose curve; as a rule, active = well fitted curve in the direction sought with a large enough effect; inconclusive = small, poorly fitted or top-dose-only effect, or another doubt; inactive = no such curve, though single readings can be large; an effect the other way counts as inactive or inconclusive.

SMILES | GALC G270D up | PTAP-TSG101 blk | B2AR arrestin ag | GPR32 ag
CCCSc1nnc2n(-c3ccc(OC)cc3)c(=O)c3c4c(sc3n12)COC(C(C)C)C4 (centres undefined) | 0 | 0 | 0 | 0
CCC(Nc1ccc(-c2nc(-c3cccnc3)no2)cc1[N+](=O)[O-])c1ccccc1 (centres undefined) | 0 | 0 | 0 | 0
Cc1nc2n(c(=O)c1CCN1CCC(C(=O)c3ccc(F)cc3)CC1)CCS2 | 0 | - | - | 0
COc1ccccc1C(=O)Nc1ccccc1C(=O)OCc1cc(=O)n2c(C)csc2n1 | 0 | 0 | 0 | 0
Cc1c(-c2cccc(NC(=O)c3ccc(F)c(F)c3)c2)nc2ncccn12 | 0 | 0 | 0 | 64.1
O=C(Cn1c(=O)nc(-c2ccccc2)c2cc(Cl)ccc21)NCCCc1ccccc1 | 0 | 0 | 0 | 94
Cc1cc(C)cc(NC(=O)COc2cccc3c(=O)n(C)ccc23)c1 | 0 | 0 | 0 | 86
CCCCNC(=O)c1ccc(-c2nc(CS(=O)(=O)c3ccc(C)cc3)c(C)o2)cc1 | 0 | 0 | 0 | 69.4
CN(C)c1ccc(CNC(=O)Cn2c(=O)oc3cc(S(=O)(=O)N4CCCCCC4)ccc32)cc1 | 0 | 0 | 0 | 113
O=C(Cc1ccc(F)cc1)NCCc1csc2nc(-c3ccccc3F)nn12 | 0 | 0 | 0 | 61.7
Cc1ccc(NC(=O)Cn2cc(S(=O)(=O)N3CCCC3)c(S(=O)(=O)N3CCCC3)c2)cc1C | 0 | 0 | 0 | 0
CC(C)OCCCn1c(SCC(N)=O)nc2c(sc3ccccc32)c1=O | 0 | 0 | 0 | 115.0
COc1cc(-c2noc(C3CC(=O)N(c4cc(C)ccc4C)C3)n2)cc(OC)c1OC (centres undefined) | 0 | 0 | 0 | 75.8
CCOC(=O)c1ccc(NC(=O)c2cc3cc(C)ccc3n2C)cc1 | 0 | 0 | 0 | 72
O=C(O)CN(CCOCCOCCN(CC(=O)O)CC(=O)O)CC(=O)O | 0[0.46 µM] | - | - | 0
O=c1[nH]c(=O)n([C@H]2CCCO2)cc1F | 0 | - | - | 0
Cc1c(C(=O)N(C)c2cccc(C(F)(F)F)c2)sc2nc3n(c(=O)c12)CCCCC3 | 0 | 45µM | 0 | 0
CCOC(=O)CC(NC(=O)Cn1nnc(-c2ccc(Cl)cc2)n1)c1ccc(OC)cc1 (centres undefined) | 0 | 0 | 0 | 0
CCN1C(=O)c2ccccc2C1Nc1ccc(OCCN2CCCCC2)cc1 (centres undefined) | 0 | - | - | 0
Cc1ccc(CNC(=O)Cc2csc3ccccc23)cc1 | 0 | 0 | 0 | 85
CCOCCOC(=O)/C=C/c1ccc(OC)cc1 | 0 | - | - | 0
COc1ccc(CNC(=O)Cn2ncn3nc(-c4cccs4)cc3c2=O)cc1 | 0 | 0 | 0 | 0
CCCS(=O)(=O)c1nc(S(=O)(=O)c2ccc(C)cc2)c(N(CC)CC)s1 | 7.9µM | 0 | 0 | 0
CCOc1ccc(S(=O)(=O)NCCc2csc(-c3ccc(Cl)cc3)n2)cc1 | 0 | 0 | 0 | 69
CC(=O)N[C@@H](CO)C(=O)N[C@@H](CC(=O)O)C(=O)N[C@@H](CCCCN)C(=O)N1CCC[C@H]1C(=O)O | 0 | - | - | 0
SMILES | GALC G270D up | PTAP-TSG101 blk | B2AR arrestin ag | GPR32 ag
Cc1ccc(NC(=O)CC(C)S(=O)(=O)c2ccc3c(c2)NC(=O)CO3)c(C)c1 (centres undefined) | 0 | 0 | 0 | 74
O=C(CCCl)NCCc1ccccc1 | 0 | - | - | 0
COc1cc(OC)c(NC(=O)Cn2c(=O)oc3cc(S(=O)(=O)N4CCCC4)ccc32)cc1Cl | 0 | 0 | 0 | 0
Cc1nn(CC(=O)Nc2ccccc2F)c(=O)c2c(C)n(-c3ccc(Cl)cc3)nc12 | 0 | 0 | 0 | 0
COc1ccc(CCn2c(=O)c3ccccc3n(CC(=O)Nc3cccc(C)c3)c2=O)cc1OC | 0 | 0 | 0 | 0
NS(=O)(=O)c1ccc(N2CCCCS2(=O)=O)cc1 | 0 | - | - | 0
Cc1ccc(C(=O)NCCc2csc(-c3cccc(F)c3)n2)cc1C | 0 | 0 | 0 | 60.5
CC1(C)OC[C@@H]2O[C@@]3(C(=O)O)OC(C)(C)O[C@H]3[C@@H]2O1 | 0 | - | - | 0
O=C(NCC(c1cccs1)S(=O)(=O)c1cccs1)c1cccc(F)c1 (centres undefined) | 0 | 0 | 0 | 0
CCOC(=O)c1c(NC(=O)c2ccc(S(=O)(=O)N3CCC(C)CC3)cc2)sc2c1CCN(C(C)C)C2 | 0 | 0 | 0 | 78
CN(C)c1cc(NC(=O)CNC(C)(C)C)c(O)c2c1C[C@@H]1C[C@H]3[C@H](N(C)C)C(=O)C(C(N)=O)=C(O)[C@@]3(O)C(=O)C1=C2O | 0 | - | - | 0
COc1ccccc1CNC(=O)C1CCN(c2nc3ccc(Cl)cc3[nH]2)CC1 | 0 | 0 | 0 | 0
COc1ccc(S(=O)(=O)Nc2ccc3oc4c(c3c2)C(=O)CC(C)(C)C4)cc1 | 0 | 0 | 0 | 64.3
Cc1ccc(C)c(CN2C(=O)C(O)(c3c(C)[nH]c4ccccc34)c3ccccc32)c1 (centres undefined) | 0 | 0 | 0 | 0
Cc1c(Cl)cccc1-c1ccc(C(=O)Nc2ccc(F)cc2)o1 | 0 | 0 | 0 | 60.8
CC(C)OCCCn1c(SCC(=O)Nc2ccc(F)cc2)nc2c(sc3ccccc32)c1=O | 0 | 0 | 0 | 0
CCC(CC)C(=O)Nc1nnc(SCc2cc(=O)c3ccccc3[nH]2)s1 | 0 | 0 | 0 | 99
CCCC(=O)Nc1ccc(O)c(C(C)=O)c1 | 0 | - | - | 0
CCOc1ccc(NS(=O)(=O)c2ccc3[nH]cc(C(=O)NC4CCCC4)c(=O)c3c2)cc1 | 0 | 0 | 0 | ?
OC1(c2ccc(Cl)c(C(F)(F)F)c2)CCN(CCCC(c2ccc(F)cc2)c2ccc(F)cc2)CC1 | 0 | - | - | 64
Cc1oc(-c2ccc(Cl)cc2)nc1CN1CCCC(C(=O)NCc2ccccc2)C1 (centres undefined) | 0 | 0 | 0 | 106.4
COC(=O)C1=C(C)NC(C)=C(C(=O)OCCCN2CCC(c3ccccc3)(c3ccccc3)CC2)C1c1cccc([N+](=O)[O-])c1 (centres undefined) | 0 | - | - | 105
COc1ccc(Nc2c3c(nc4nncn24)CCC3)cc1OC | 0 | 0 | 0 | 93.3
COc1ccc(CCNC(=O)CCc2c(C)nc3cc(-c4ccccc4)nn3c2C)cc1OC | 0 | 0 | 0 | 70
O=C(O)CN(CCN(CC(=O)O)CC(=O)O)CCN(CC(=O)O)CC(=O)O | 0 | - | - | 70!
SMILES | GALC G270D up | PTAP-TSG101 blk | B2AR arrestin ag | GPR32 ag
Cc1ccc(-n2ncc3c(Nc4cccc(C)c4)ncnc32)cc1 | 0 | 0 | 0 | ?
Nc1ccc([N+](=O)[O-])c(C(F)(F)F)c1 | 0 | - | - | 0
COc1cc(NC(=O)c2nnn(Cc3ccc(F)cc3)c2N)cc(OC)c1 | 0 | 0 | 0 | 79
CCc1ccc2[nH]cc(S(=O)(=O)c3ccc(C(C)C)cc3)c(=O)c2c1 | 0 | 0 | 0 | 65
Cc1cccc(NC(=O)CCn2cnnn2)c1C | 0 | 0 | 0 | 0
CC(=O)Nc1cc(-c2ccccc2)nn1Cc1cccc(Cl)c1 | 0 | 0 | 0 | 0
Cc1ccccc1C(=O)OCc1cc(=O)n2c(C)csc2n1 | 0 | 0 | 0 | 75
O=C(NCCCc1nc2ccccc2n1Cc1ccc(Cl)cc1Cl)c1ccco1 | - | 0 | 0 | 96.8

Assay outcomes (PubChem BioAssay)
